Only a selection was taken, and hits are over-represented in it overall.
Dicer processing: inhibitors of Dicer pre-microRNA processing, primary screen, biochemical, cat-ELCCA, chemiluminescence; cat-ELCCA pre-miR-21 Dicer processing; stronger effect = higher value; z-score at 25 µM; hit rate 6% among 47,000; AID 1347074, 2019; in the data active = z-score above about 3, passing the limit was not always enough;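 note: higher signal means more uncleaved substrate so more Dicer inhibition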
Target sequence (Q9UPY3 whole entry, looked up): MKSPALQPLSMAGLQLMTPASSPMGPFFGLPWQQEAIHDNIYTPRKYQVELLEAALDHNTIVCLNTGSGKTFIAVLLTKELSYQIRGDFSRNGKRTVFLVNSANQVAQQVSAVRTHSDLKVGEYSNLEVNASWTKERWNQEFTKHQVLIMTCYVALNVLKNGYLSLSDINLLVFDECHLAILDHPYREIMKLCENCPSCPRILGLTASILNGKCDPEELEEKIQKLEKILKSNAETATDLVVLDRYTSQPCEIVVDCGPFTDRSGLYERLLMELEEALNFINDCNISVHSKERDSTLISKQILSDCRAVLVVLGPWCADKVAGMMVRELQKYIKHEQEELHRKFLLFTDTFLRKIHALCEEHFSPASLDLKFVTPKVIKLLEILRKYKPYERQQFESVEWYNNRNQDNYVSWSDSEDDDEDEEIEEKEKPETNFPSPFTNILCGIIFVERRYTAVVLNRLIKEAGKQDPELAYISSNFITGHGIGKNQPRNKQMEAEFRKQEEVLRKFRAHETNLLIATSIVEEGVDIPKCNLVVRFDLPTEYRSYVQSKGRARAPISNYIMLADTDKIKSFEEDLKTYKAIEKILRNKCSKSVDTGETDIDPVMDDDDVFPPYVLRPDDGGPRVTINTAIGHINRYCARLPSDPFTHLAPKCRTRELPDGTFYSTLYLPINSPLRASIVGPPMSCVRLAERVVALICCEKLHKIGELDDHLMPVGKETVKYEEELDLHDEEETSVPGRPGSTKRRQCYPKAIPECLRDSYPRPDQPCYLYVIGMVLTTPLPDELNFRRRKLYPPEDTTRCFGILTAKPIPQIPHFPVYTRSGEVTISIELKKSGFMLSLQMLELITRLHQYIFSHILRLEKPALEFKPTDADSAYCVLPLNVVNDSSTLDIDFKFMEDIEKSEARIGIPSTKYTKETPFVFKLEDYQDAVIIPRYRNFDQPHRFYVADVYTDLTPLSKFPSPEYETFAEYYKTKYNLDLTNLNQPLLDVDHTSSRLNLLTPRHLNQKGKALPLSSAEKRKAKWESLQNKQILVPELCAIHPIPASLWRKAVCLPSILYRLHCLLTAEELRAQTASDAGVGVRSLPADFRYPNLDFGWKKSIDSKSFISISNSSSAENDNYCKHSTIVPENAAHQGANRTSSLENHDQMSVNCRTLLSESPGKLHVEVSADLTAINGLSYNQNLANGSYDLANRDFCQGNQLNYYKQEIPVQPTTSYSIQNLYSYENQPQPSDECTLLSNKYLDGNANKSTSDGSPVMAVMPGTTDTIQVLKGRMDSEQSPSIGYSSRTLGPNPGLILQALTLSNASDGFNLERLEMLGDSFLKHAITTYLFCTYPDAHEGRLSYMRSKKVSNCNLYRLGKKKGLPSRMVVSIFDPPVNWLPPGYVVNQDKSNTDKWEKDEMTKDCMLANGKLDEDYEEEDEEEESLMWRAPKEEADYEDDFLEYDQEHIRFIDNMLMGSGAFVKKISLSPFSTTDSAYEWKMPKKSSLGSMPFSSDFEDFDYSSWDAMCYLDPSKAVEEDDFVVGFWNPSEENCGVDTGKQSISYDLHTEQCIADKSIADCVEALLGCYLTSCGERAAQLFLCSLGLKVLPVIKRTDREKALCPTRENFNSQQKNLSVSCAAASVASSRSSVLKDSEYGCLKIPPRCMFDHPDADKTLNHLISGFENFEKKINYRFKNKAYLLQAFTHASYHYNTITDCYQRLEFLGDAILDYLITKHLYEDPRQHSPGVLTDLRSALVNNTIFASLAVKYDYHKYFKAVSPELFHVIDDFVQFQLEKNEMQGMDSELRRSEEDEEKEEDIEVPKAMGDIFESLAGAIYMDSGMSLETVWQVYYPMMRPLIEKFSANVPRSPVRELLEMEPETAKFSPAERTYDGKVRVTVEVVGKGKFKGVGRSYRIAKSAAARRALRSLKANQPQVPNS
Large screens that a line does not name were inactive.

CC(=O)NC(Nc1ccccc1C)(C(F)(F)F)C(F)(F)F	none
CC1=C(C(N)=O)C(c2ccccc2F)n2nnnc2N1 (stereo not drawn)	none
O=C(NCc1ccccn1)C1c2ccccc2Oc2ccccc21	Dicer processing 3.1
CCOc1cccc(=O)c2c(C)n(-c3ccc(C)cc3)c(C)c12	none
Cc1cc(NC(=O)c2ccc3c(c2)OCO3)no1	none
CN(C)C(=O)c1cc(Br)cc2c1OCC2	none
O=C1C(=O)N(CCCn2ccnc2)C(c2cccc(Br)c2)/C1=C(\O)c1ccc(F)cc1 (stereo not drawn)	none
COc1ccc(C2CC(=O)C3=C(C2)NC(C)=C(C(=O)OC(C)C)C3c2ccc(N(C)C)cc2)cc1 (stereo not drawn)	Dicer processing 3.8
CSc1n[nH]c(NS(=O)(=O)c2ccccc2Cl)c1-c1ccccn1	none
CCCCNC(=O)Nc1cc(C(C)(C)C)nn1C	none
CN1CCc2cc(Cl)c(O)cc2[C@@H](c2ccccc2)C1	none
CN1C(=O)c2cccc3cccc(c23)C1=O	none
O=S(=O)(c1ccccc1)n1nc(-c2ccccc2)nc1NCc1ccc(Cl)cc1	none
CC1=CC(C)(C)N(S(=O)(=O)c2ccc(F)cc2)c2ccc(C)cc21	none
CCCc1cnc(N2CCN(S(C)(=O)=O)CC2)nc1	Dicer processing 3.49
Cc1cc2n(n1)C(/C=C\c1ccccc1)Nc1c(C)cccc1-2 (stereo not drawn)	Dicer processing 6
CCOC(=O)N1CCc2c(sc3[nH]c(=S)n(-c4ccc(Cl)cc4)c(=O)c23)C1	none
Cc1cc(C)nc(SCC(=O)c2cccs2)n1	none
CCOc1ccccc1C(c1c(C)[nH][nH]c1=O)c1c(C)[nH][nH]c1=O	none
Cc1nc(N2CCN(Cc3ccc4c(c3)OCO4)CC2)[nH]c(=O)c1CCC(C)C	Dicer processing 3.7
O=C(COc1ccc2ccccc2c1)OCC(=O)c1ccc(Cl)cc1	none
CC[n+]1c(/C=C/c2ccc(N(C)C)cc2)sc2ccccc21	none
COc1ccc(C2C(C(=O)OC(C)(C)C)C(=O)CC(C)(O)C2C(=O)OC(C)(C)C)cc1 (stereo not drawn)	none
CCOC(=O)NC(=S)Nc1ccc(N2CC(C)OC(C)C2)cc1 (stereo not drawn)	none
CC1Sc2ccc(Cl)cc2-c2nc(-n3cccc3)ncc21 (stereo not drawn)	none
CCCOC(=O)COc1ccc2c(=O)c(Oc3cc(C)c(Cl)c(C)c3)coc2c1	none
c1coc(CNc2nc3ccccc3n2CCN2CCOCC2)c1	Dicer processing 5.1
N#C/C(=C\c1ccc(Cl)cc1)C(=O)C1CC1	none
CCOc1ccc(C2c3c(oc4ccc(C)cc4c3=O)C(=O)N2c2nccs2)cc1 (stereo not drawn)	none
O=c1cc(-c2ccccc2)nc2nc[nH]n12	none
COc1ccc(/C(O)=C2\C(=O)C(=O)N(CCCN3CCOCC3)C2c2ccc(C(C)(C)C)cc2)cc1 (stereo not drawn)	none
Cc1ccc(NC2=NC(c3ccc(Cl)cc3)n3c(nc(C)cc3=O)N2)cc1 (stereo not drawn)	none
COc1ccccc1OCCSc1nc(C)cc(C)n1	none
OC(COc1ccc2oc3c(c2c1)CCCC3)CN1CCN(c2ccccc2)CC1 (stereo not drawn)	Dicer processing 3.1
Cc1nc2c(cnn2-c2ccccc2)c(=O)n1/N=C/c1cccs1	none
NS(=O)(=O)c1ccc(Sc2cccs2)s1	none
Cc1cccc(C)c1NC(=S)N(CCC#N)C1CCCCC1	none
CS/C(=N\S(=O)(=O)/C=C/c1ccccc1)NN	none
CCOC(=O)C1=C(C)Nc2nc3ccccc3n2C1c1ccc(O)c(OCC)c1 (stereo not drawn)	none
CCN(CC)c1ccc(C2Nc3ccccc3-c3cc(C)nn32)cc1 (stereo not drawn)	Dicer processing 3.3
CCCSc1nnc2c(n1)OC(C)=Nc1ccc(Br)cc1-2	Dicer processing 3.7
Nc1ccc2nc(-c3ccccc3)[nH]c2c1	none
O=C(Nc1ccc(Br)cc1)c1csc2c1CCCC2	none
O=c1c2cnn(-c3ccccc3)c2nc(-c2ccco2)n1-c1ccccc1	none
CNC(=S)N/N=C/c1c(O)ccc2ccccc12	none
COCCCn1c(SCC(=O)NNC(=O)C(Cl)(Cl)Cl)nnc1-c1ccc(C(C)(C)C)cc1	none
Cc1ccc2ncc(NC(=O)c3ccc(F)cc3)c(=O)n2c1	none
COc1c(C(=O)O)csc1Br	none
Cn1c(=O)[nH]c(=O)c2c1nc(NCc1ccco1)n2Cc1ccc(F)cc1	none
CCOC(=O)c1sc(=S)n(-c2ccc(OC)cc2)c1C	Dicer processing 4.18
CC(C)(C)c1cc2nc(C(F)(F)F)cc(Sc3ccc(Cl)cc3)n2n1	none
CC(C)(C)c1cc2nc(C(F)(F)F)cc(NNC(=O)c3ccccc3)n2n1	Dicer processing 6.7
O=C1C(Oc2ccccc2)C(c2ccc3c(c2)OCO3)N1Cc1ccc2c(c1)OCO2 (stereo not drawn)	none
Cc1ccc(-c2cn3c4ccccc4nc3n2CCN2CCOCC2)cc1	none
Cc1cc(C(C)(C)c2ccc(OCC(=O)O)c(C)c2)ccc1OCC(=O)O	none
Cc1ccc(Sc2ncnc3sccc23)cc1	none
NNC(=O)c1[nH]c2ccc([N+](=O)[O-])cc2c1-c1ccccc1	none
O=C(CSc1ccccc1[N+](=O)[O-])NNC(=S)NC1CC2C=CC1C2 (stereo not drawn)	none
COc1ccc(-c2cnc(NCc3cc(Br)ccc3F)n2C)cc1	none
COc1cccc(NC(=O)Nc2nnc(COc3ccccc3F)s2)c1	Dicer processing 5
c1ccc(-c2cn3c4ccccc4n(CCN4CCOCC4)c3n2)cc1	Dicer processing 4.1
O=C(NCc1cccs1)Nc1cc2ccccc2s1	none
Cc1ccc(S(=O)(=O)n2nc(-c3ccc(Cl)cc3)nc2NCc2ccco2)cc1	Dicer processing 3.4
COc1cc(/C=N/NC(=S)NC2CC3C=CC2C3)ccc1C (stereo not drawn)	none
CN(C)C(=O)c1cc([N+](=O)[O-])cc2c1-c1ccc([N+](=O)[O-])cc1C2=O	none
COC(=O)Nc1ccc(S(=O)(=O)N2CCC(C(=O)Nc3ccc4c(c3)OCO4)CC2)cc1	none
O=C(CSc1n[nH]c(-c2ccccc2Cl)n1)c1ccc(O)c(O)c1	Dicer processing 4.9
COC(=O)c1cc(NC(=O)c2ccc([N+](=O)[O-])o2)cc(C(=O)OC)c1	none
CCCCN1C(=O)C(NC(C)=O)c2cc(C)cc(C)c21 (stereo not drawn)	none
C=CCNc1nc(C2(C)CC3(CC(COCCCCC)OC3=O)C(=O)O2)cs1 (stereo not drawn)	none
Fc1cccc(Cl)c1CSC(=S)N1CCSCC1	none
Cc1ccc(-c2cc(C(=O)O)c3ccccc3n2)s1	none
Cc1ccc(C2Nn3c(C)nnc3SC2C(=O)Nc2ccc(C)cc2Br)cc1 (stereo not drawn)	none
CCOc1cc(C2C(C(=O)OC(C)C)=C(C)NC3=C2C(=O)CC(c2ccccc2)C3)ccc1O (stereo not drawn)	Dicer processing 11
O=C(CS(=O)(=O)c1ccc(C(F)(F)F)cn1)N/N=C\c1ccc(Cl)cc1	none
COCCOC(=O)C1=C(C)NC2=C(C(=O)CC(c3cccs3)C2)C1c1ccc(O)c(OC)c1 (stereo not drawn)	none
C#CC(C)(C)N1CN=C(SC)NC1	none
CCc1ccc(-c2c(C#N)c(N)nc3c2CCCCC3)s1	none
COCCOC(=O)c1c(C)oc2cc(Br)c(OC/C=C/c3ccccc3)cc12	none
Cc1ccc2c(c1)NC(c1ccc(N(C)C)cc1)O2 (stereo not drawn)	none
O=C1CNC(=S)N1Cc1ccc(Cl)cc1	none
CCC(=O)Oc1cc(C)c2sc3ccccc3c(=O)c2c1	Dicer processing 4.43
Cc1cc2n(n1)C(c1ccsc1)Nc1ccccc1-2 (stereo not drawn)	none
Cc1ccc2nc(SCC(N)=O)nc(C)c2c1	none
c1ccc(CN2CN(c3nccs3)CN(c3nccs3)C2)cc1	none
O=C(Nc1ccc(N2C(=O)c3cccnc3C2=O)cc1)c1cccs1	none

From PubChem BioAssay
